IP6K1 inh = IP6K1 kinase inhibition | Q92551 | hit rate 0.81% among 140,000 | IP6K1 kinase, ADP-Glo luminescence, 2 h; hits give low values | activity change, % (series mostly up to about 58 µM) | AID 1645851; in the data active = activity change below about -25%; note: % is set by controls: 0 for no effect and ±100 for the full control effect
Target sequence (Q92551 whole entry, looked up): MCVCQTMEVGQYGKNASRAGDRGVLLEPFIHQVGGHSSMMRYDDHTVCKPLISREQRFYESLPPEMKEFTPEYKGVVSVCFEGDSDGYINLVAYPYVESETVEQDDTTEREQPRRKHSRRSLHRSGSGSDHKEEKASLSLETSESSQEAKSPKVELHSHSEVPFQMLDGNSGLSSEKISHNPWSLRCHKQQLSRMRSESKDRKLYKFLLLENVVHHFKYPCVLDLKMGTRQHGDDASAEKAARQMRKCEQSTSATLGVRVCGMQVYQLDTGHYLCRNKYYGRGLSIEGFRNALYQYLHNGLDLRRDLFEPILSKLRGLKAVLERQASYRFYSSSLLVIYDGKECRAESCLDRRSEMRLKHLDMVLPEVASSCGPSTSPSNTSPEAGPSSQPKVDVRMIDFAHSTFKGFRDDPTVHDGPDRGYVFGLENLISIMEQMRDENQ
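ADP-Glo luminescence measures ADP made by human IP6K1 during a 2 h RT reaction with ATP/IP6 (mix at 1.3 mM/130 uM); top library doses 57.5 and 19.1 uM final.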
HEK293 viab = cell viability loss counter-screen | HEK-293-SNCA-luc viability, GF-AFC fluorescence, 24 h | Potency, µM (series often up to 57.1 µM), without a hit: top-dose activity change, negative = cytotoxicity, hits mostly cytotoxic | hit rate 0.12% among 150,000 | AID 1671193;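 note: potency is the fitted concentration of half-maximal effect; 0% = DMSO-treated cells and -100% = medium-only wells without cells; nearly all actives have a fitted effect of over 30% in size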
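HEK-293-SNCA-luc cells (1500/well) plated 24 h, then exposed 24 h to a dilution series; GF-AFC added 30 min at 37C, fluorescence 405/540 nm; normalised to medium-only and DMSO wells, Hill fit.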
KDM5B inh = blocks human KDM5B histone demethylase activity. KDM5B demethylase, FDH-coupled NADH fluorescence (FDH is formaldehyde dehydrogenase). Q9UGL1. AID 1347165. hit rate 2.6% among 220,000. Potency, µM (highest dose often 57.7 µM), actives largely listed as inhibitors; note: potency is the fitted concentration of half-maximal effect; 0% is about no effect; nearly all actives have a fitted effect of over 70% in size
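qHTS format, multiple compound concentrations. Buffer 50 mM HEPES pH 7.5/0.01% Tween-20; 200 nM KDM5BΔAP final; 10 min compound preincubation; substrate-mix levels 12.5 µM peptide, 25 µM α-KG, 0.25 mM NAD⁺; 30 min RT; ΔRFU.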
SNCA expr inh = SNCA gene expression inhibition. HEK-293 SNCA-luciferase knock-in, luminescence, 24 h. Potency, µM (doses to about 57.2 µM), for inactives: top-dose activity change, negative = inhibition, usual class: inhibitors. hit rate 0.17% among 140,000;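 note: potency is the fitted concentration of half-maximal effect; plate controls were DMSO cells for no effect and cell-free wells for full effect; nearly all actives have a fitted effect of over 45% in size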
* marks the source's active call; other numbers are inactive results; i = inactive; ? = inconclusive; nt = no result shown; [ ] = another dose, or the depositor's remark. A selection: hits, their analogues and other compounds. The true share with any hit is near 2.8%. Unless noted, calls come from the whole dose curve; as a rule, active = well fitted curve in the direction sought with a large enough effect; inconclusive = small, poorly fitted or top-dose-only effect, or another doubt; inactive = no such curve, though single readings can be large; an effect the other way counts as inactive or inconclusive.

SMILES	IP6K1 inh	HEK293 viab	KDM5B inh	SNCA expr inh
CN(C)c1ncc2c(n1)C(C)(C(=O)NCc1cccc(Cl)c1)CCC2 (configuration not stated)	12	-2%[87.6 µM]	40µM*	-15%[87.6 µM]
O=C(CCc1ccccc1)NCC(=O)N1CCN(c2ccccn2)CC1	19	-11%	?	16%
CCCNC(=O)c1ccc2c(c1)S(=O)(=O)c1ccccc1C2=O	nt	nt	i	nt
CCOCC(=O)N1CCC(O)(c2ccccc2)[C@H](N2CCCC2)C1 (some centres not stated)	17	0%	10µM*	16%
CC(=O)Nc1cc(-c2cc(C(=O)NCc3cc(C)on3)c3c(c2)N(C)CCO3)ccn1	-22	-15%[87.6 µM]	i	3%[87.6 µM]
COc1cccc(NC(=O)N2CCCC3(C2)Nc2cccnc2NC3=NC2CCCC2)c1 (configuration not stated)	0	-26%	?	-15%
O=C(NC[C@H]1O[C@@H](CC(=O)N2CCN(c3ccccn3)CC2)[C@H](O)[C@@H]1O)NC1CCCCC1	9	-6%	25µM*	23%
COc1ccc(-c2noc(-c3nc(Cc4ccccc4)no3)n2)cc1	3	-3%	32µM*	-13%
CNC(=O)c1cc2cccnn2n1	-3	5%[87.6 µM]	32µM*	9%[87.6 µM]
C[C@H](C(=O)N1CCCC1)[C@@H]1CC[C@@]2(C)Cc3sc(-c4ccsc4)nc3[C@@H](C)[C@@H]2[C@H]1O	0	5%	?	5.6µM*
CN(C)c1ccc2ncc(Nc3ccccc3Cl)n2n1	-11	8%[87.6 µM]	35µM*	49%[87.6 µM]
COCCNC(=O)c1ccc2c(c1)N(C)C(CC(=O)N1CCC(O)CC1)CO2 (configuration not stated)	-10	7%	28µM*	13%
CCCOc1ccc(C2=NC(c3ccncc3)=Nc3ccc(C)cc3N2)cc1	-10	-7%	i	-7%
CC(NC(=O)CCc1ccccc1)C(=O)N1CCN(c2ccccn2)CC1 (configuration not stated)	13	3%	25µM*	-26%
CC[C@H]1CN(C(=O)c2ccccc2)CC[C@H]1CC(=O)N1CCOCC1	9	1%[87.6 µM]	i	16%[87.6 µM]
O=C(Cc1ccccc1Cl)NCc1nnc2cc(-c3nc(C4CC4)no3)ccn12	4	4%	16µM*	-3%
COc1cccc(-c2cc3c(=O)n(CCNC(=O)C4CCN(C(C)=O)CC4)ccn3n2)c1	-13	-9%	20µM*	22%
CCc1ccccc1-n1nc(-c2c(C)nc3scc(CC(=O)N4CCCC4)n3c2=O)cc1C	0	-19%	32µM*	15%
COc1ccc(NC(=O)CC2C(=O)N(c3ccccc3)C(=O)N2C2CCCCC2)cc1 (configuration not stated)	-5	-6%	i	2%
COc1ccc(NC(=O)C2CC(=O)N(c3n[nH]c4cccc(F)c34)C2)cc1 (configuration not stated)	7	2%	25µM*	0%
COc1ccccc1CC(=O)NCC(=O)N1CCN(c2ccccn2)CC1	7	2%	25µM*	5%
O=C(N/C(=C/c1ccc(F)cc1)C(=O)N1CCOCC1)c1ccccc1	nt	nt	i	nt
O=C(NCCNc1cccnc1)C1CCC(=O)N(Cc2ccc(Cl)cc2)C1 (configuration not stated)	-14	-12%	11µM*	4%
Cc1ccccc1-c1cnc2[nH]cc(CC(=O)Nc3ccccn3)c2c1	-22	-17%[87.6 µM]	?	-15%[87.6 µM]
O=S(=O)(NC1CCSc2c(F)cccc21)c1ccc(Br)cc1 (configuration not stated)	nt	nt	i	nt
SMILES	IP6K1 inh	HEK293 viab	KDM5B inh	SNCA expr inh
Cc1ccccc1NS(=O)(=O)c1ccc2[nH]c3c(c2c1)CCCCC3	-12	-14%	?	-2%
CC(C)c1noc(-c2cn(C3CCN(C(=O)c4cccc5[nH]ccc45)C3)nn2)n1 (configuration not stated)	-6	8%	22µM*	?
N#Cc1ccc(CN2C[C@@H]3OCC(=O)N(CC(N)=O)[C@@H]3C2)cc1	-5	-2%[87.6 µM]	35µM*	-23%[87.6 µM]
COc1ccc(-c2cc(C(=O)NC3CC3)c3c(C4CCNC4)noc3n2)cc1 (configuration not stated)	-1	7%	79µM*	5%
Cc1cc2c(-c3ccccc3F)nc(-c3c(C)noc3C)cc2[nH]1	-12	-11%[87.6 µM]	35µM*	61%[87.6 µM]
O=C1NC(=O)C(c2ccccn2)(C2CCN(C(=O)Cn3cnnn3)CC2)N1 (configuration not stated)	-1	7%	i	-7%
Cc1noc2c(-c3cccnc3NCCN(C)C)cc(-c3ccccc3)nc12	-9	-13%[87.6 µM]	?	2%[87.6 µM]
Cc1c(NC(=O)c2ccc(Cl)cc2)cc(C(C)C)c(O)c1S(=O)(=O)c1ccc(Cl)cc1	-4	-8%	?	124%
Cc1ccc(C(=O)N2CCC(Oc3ncccc3C(=O)N3CCCCC3)C2)cc1C (configuration not stated)	1	-13%	28µM*	12%
O=C(NCc1ccccc1)c1ccc2nccn2c1	8	-2%[87.6 µM]	nt	172%[87.6 µM]
Cc1cnc(C(=O)N2CCCC(c3nc(C4CCOCC4)no3)C2)cn1 (configuration not stated)	6	0%	32µM*	-14%
Cc1nccc(N2CCC(Oc3cnc4c(ccn4CCN[S+](C)(=O)[O-])c3)CC2)n1	4	6%[87.6 µM]	?	?
COC(=O)CNC(=O)c1nc(-c2ccc([S+](C)(=O)[O-])cc2)c2cnccn12	-17	29%	25µM*	2%
COCC(=O)Nc1ccc(-c2noc([C@@H]3CCCN3Cc3cc4ccccc4o3)n2)cn1	19	-5%[87.6 µM]	32µM*	-7%[87.6 µM]
O=C(NCC1CC2c3ccccc3C1c1ccccc12)c1cc[n+]([O-])cc1 (configuration not stated)	nt	nt	i	nt
COCCNc1cc(-c2noc([C@@H]3CCCN3Cc3ccccn3)n2)ccn1	9	-6%[87.6 µM]	32µM*	61%[87.6 µM]
Cc1cc(Cl)ccc1S(=O)(=O)N1CC(c2noc(-c3cccnc3)n2)C1	35	-14%	i	-24%
CSCc1noc(CNC(=O)c2ccc(-c3ccccc3Cl)o2)n1	21	19%	32µM*	-3%
CN(Cc1ccccc1)C(=O)C1(C)COCc2cnc(Nc3ccccc3)nc21 (configuration not stated)	-3	-26%[87.6 µM]	i	-18%[87.6 µM]
CC(=O)OCC1=C(C(=O)O)N2C(=O)[C@@H](NC(=O)CSc3ccncc3)[C@H]2SC1	-42*	-21%[23.9 µM]	nt	-22%[25.6 µM]
COc1cccc2c1OCC(CNC(=O)CN1CCCCCC1=O)C2 (configuration not stated)	-7	6%	i	39%
Cc1nc2cnccn2c1C(=O)NCc1ccc(F)cc1	18	nt	nt	nt
COc1ccc(-c2ccnc3nc(CC(C)C)nn23)cc1	-4	-6%	i	-4%

Screening results (PubChem BioAssay)
